# Data published in ChEMBL document CHEMBL1157539, “Thousands of chemical starting points for antimalarial lead identification” (Nature, 2010).
# Test system: Plasmodium falciparum
# Test: GSK_TCMDC: Inhibition of Plasmodium falciparum Dd2 in whole red blood cells, using parasite LDH activity as an index of growth. Test compounds present at 2uM
# Format: functional
row,SMILES,Inhibition [%]
1,Cc1cnc(Nc2cccc(CCN3CCOCC3)c2)nc1NC(C)C.Cl,76
2,CN(C)CCNCc1nc(-c2ccc3c(Nc4ccc(Cl)cc4F)ccnc3c2)cs1,100
3,O=C(Nc1ccc(Br)cc1)N(CCN1CCOCC1)CC(O)COCc1ccc(Cl)c(Cl)c1.O=C(O)C(F)(F)F (stereo not drawn),52
4,O=C(Nc1cccc(CN2CCN(Cc3ccc(O)cc3)CC2)c1)c1cc2ccccc2s1.O=C(O)C(F)(F)F,26
5,CCc1ccc(NC(=O)c2cccc(CN3CCCN(Cc4ccc(OC)cc4)CC3)c2)cc1.O=C(O)C(F)(F)F,0
6,Br.Oc1ccc(CCNCCCCCCNCCc2ccc(Cl)cc2)c(Cl)c1O,30
7,CCn1ccc2c(N3CCCCS3(=O)=O)cc(C(=O)N[C@@H](Cc3ccccc3)[C@H](O)CNC(C)(C)CCCC(C)C)cc21,98
8,CC(NCC(O)Cn1c2ccccc2c2ccccc21)c1ccccc1.O=C(O)c1ccccc1 (stereo not drawn),85
9,CC(C)(C(=O)Nc1ccc(C2CCC(NCC3CC3)CC2)c(Cl)c1)c1ccc(C(F)(F)F)cc1 (stereo not drawn),18
10,COc1ccc(C(=O)N2CCC3(CC2)C(=O)N(CC(=O)NCC2CCCCC2)CN3c2ccccc2)c(OC)c1,99
11,CCN(CC)/C(=N/C(=N)NCc1cccc(Cl)c1)NCCCCCCN/C(=N\C(=N)NCc1cccc(Cl)c1)N(CC)CC,99
12,O=[N+]([O-])c1ccc(C(O)P(=O)(c2ccccc2)c2ccccc2)cc1 (stereo not drawn),1
13,FC(F)(F)c1ccc2[nH]c(-c3ccc(-c4cccc(CN5CCN(CCN6CCOCC6)CC5)c4)cc3)nc2c1.O=C(O)C(F)(F)F,77
